Each structure is given as a SMILES string. This is part of a sample that, as a whole, favours compounds with a hit. Of some 83,000 tested, about 20% had one in any assay.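 Testing used 96-well plates and a 48-hour single-concentration exposure. Example: -40 means 40% of the starting cells died.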 A number with no mark means an inactive call. The source made the active and inactive calls. How the source made its calls: active means growth percent below 10; inactive means the rest.

Results on seven compounds are retold here after PubChem BioAssay (NCI).

Holding throughout (test): NCI-60 one-dose screen, 48 h (100 = growth as untreated, 0 = no growth, -100 = all killed)
The subject of assay [1] is NCI-H23 lung. The note with it: 10 µM unless noted.
Assay [2] relates to NCI-H226 lung. Conditions: 10 µM unless noted.
Assay [3] relates to NCI-H322M lung. Conditions: 10 µM unless noted.
The subject of assay [4] is HOP-62 NSCLC. The note with it: 10 µM unless noted.
In assay [5] the test system is NCI-H460 lung. Conditions: 10 µM unless noted.
In assay [6] the test system is HOP-92 NSCLC. Conditions: 10 µM unless noted.
Assay [7] has as its system NCI-H522 lung. Conditions: 10 µM unless noted.
In assay [8] the test system is A549/ATCC NSCLC. The note with it: 10 µM unless noted.
The subject of assay [9] is 786-0 renal. Conditions: 10 µM unless noted.
Assay [10] relates to COLO 205 colon. Conditions: 10 µM unless noted.
Assay [11] concerns DU-145 prostate. Conditions: 10 µM unless noted.
The test system of assay [12] is K-562 leukemia. The note with it: 10 µM unless noted.
Assay [13] has as its system MALME-3M melanoma. The note with it: 10 µM unless noted.
Assay [14] has as its system MDA-MB-231 breast. Conditions: 10 µM unless noted.
For assay [15], the system named is RXF 393 renal. The note with it: 10 µM unless noted.
The subject of assay [16] is SF-268 CNS. The note with it: 10 µM unless noted.
For assay [17], the system named is SF-295 CNS. Conditions: 10 µM unless noted.
The test system of assay [18] is SF-539 CNS. Conditions: 10 µM unless noted.
The test system of assay [19] is UACC-257 melanoma. Conditions: 10 µM.
In assay [20] the test system is M14 melanoma. Conditions: 10 µM unless noted.

For the compound `C(=C(\C1=NCCN1)n1cnc2ccccc21)/c1cccc2ccccc12`, the growth in [1] is 90.7%; in assay [2], 76.4%; in assay [3], 88.2%; in assay [4], 88.6%; in assay [5], 101%; in assay [6], 8.37% (active). For the same compound, the growth in [7] is 79.4%; in [8], 94%; in assay [9], 92.5%; in assay [10] it was 106%; in assay [11] it was 98.1%; in assay [12], 84.9%. Besides, the growth in assay [13] is 91.7%; in assay [14] it was 81%; in [15], 46.9%; in assay [16], 85%; in [17] it was 76.9%; in assay [18] it was 91.7%. Also, the growth in assay [19] is 94.7%; in assay [20], 70%.

As to `Cc1cnc2nc(NN)[nH]n12`, the growth is 104% in [1]; 93.4% in [2]; 100% in [3]; 93% in [4]; 103% in [5]; 100% in assay [6]. Besides, the growth in assay [7] was 93.1%; in assay [8], 99.2%; in [9], 103%; in [10], 101%; in assay [11], 109%; in [12], 103%. The growth is 102% in assay [13]; 106% in assay [14]; 119% in [15]; 99.8% in assay [16]; 95.2% in assay [17]; 100% in assay [18]. Also, the growth in assay [19] and in [20] was 101% each time.

For `Nc1nc(-c2cccc([N+](=O)[O-])c2)c(N=Nc2cccc(Cl)c2)s1`, the growth is 45.5% in assay [1]; 58.5% in [2]; 75.1% in [3]; 46.3% in [4]; 49.5% in assay [5]; -13.7% (active) in assay [6]. Also, the growth is 26% in assay [7]; 48.7% in [8]; 47.3% in [9]; 48.1% in assay [10]; 63.6% in [11]; 30.1% in assay [12]. Further, the growth in [13] is 93.1%; in assay [14], 47.3%; in [15], -11.4% (active); in assay [16] it was 41.4%; in [17] it was 53%; in assay [18], 55.2%. The growth was 77.6% in assay [19] and 37% in assay [20].

`C=CCn1c(SCC(=O)Nc2ccc(OC)cc2)nnc1-c1ccc(Cl)cc1`: the growth in assay [1] is 81.1%; in assay [2] it was 88.8%; in assay [3], 96.4%; in assay [4], 101%; in assay [5] it was 104%; in assay [6] it was 68.8%. Besides, the growth is 83.4% in [7]; 103% in assay [8]; 104% in [9]; 107% in assay [10]; 99.5% in [11]; 89.6% in assay [12]. For the same compound, the growth in assay [13] is 89.9%; in assay [14] it was 85.3%; in [15], 86.6%; in assay [16], 90.6%; in [17] it was 98.1%; in assay [18], 94.8%. Moreover, the figures for the growth in [19] and in [20] were 97.1% and 96.3%, respectively.

On to `Oc1ccc(-c2nnc(SCc3ccc(O)c4ncccc34)o2)cc1`, for which the growth in assay [1] is 13.4%; in [2], 8.78% (active); in assay [3] it was 19.8%; in [4], 13.9%; in assay [5], 2.22% (active); in assay [6] it was -15.9% (active). The growth in assay [7] is 11.4%; in assay [8], 15.2%; in [9], 20.5%; in assay [10] it was 46.2%; in assay [11] it was 21.2%; in assay [12], 14.2%. For the same compound, the growth in [13] was 18.7%; in [14], 24.5%; in assay [15], -3.04% (active); in assay [16], 15.9%; in assay [17], 0.187% (active); in assay [18] it was 13.8%. Also, the growth in [19] is 1.45% (active); in [20], 0.609% (active).

Regarding `O=C(/C=C/Nc1ccc(S(=O)(=O)O)cc1)c1ccc(F)cc1`, the growth is 95.9% in assay [1]; 98.5% in assay [2]; 102% in [3]; 117% in assay [4]; 101% in assay [5]; 96.2% in assay [6]. In addition, the growth in [7] is 98.5%; in assay [8], 101%; in assay [9] it was 106%; in assay [10] it was 101%; in [11] it was 103%; in [12], 106%. The growth in assay [13] is 105%; in assay [14], 106%; in [15] it was 99.9%; in assay [16] it was 102%; in [17], 98.7%; in assay [18], 94%. Also, the growth in [19] was 101%; in assay [20], 96%.

On to `CCOC(=O)/C(F)=C/C1CC1C1CCCCC1` (stereo not given), for which the growth is 97.4% in assay [1]; 104% in [2]; 105% in assay [3]; 122% in assay [4]; 104% in assay [5]; 83.1% in assay [6]. The growth is 103% in assay [7]; 104% in assay [8]; 102% in assay [9]; 110% in assay [10]; 105% in assay [11]; 117% in assay [12]. For the same compound, the growth in [13] was 97.9%; in assay [14] it was 98.6%; in assay [15] it was 108%; in assay [16], 102%; in assay [17], 103%; in [18], 94.3%. The results for the growth in [19] and in assay [20] were 120% and 98.9%, respectively.
